In the supplement of paper PMC12350171:
Where a name gives a salt, the structure may show the parent alone.

test system: S. enterica typhimurium tolC KO; test: growth AUC normalised to DMSO control (median) (fraction of control); higher = less growth inhibition, active = hit call of the paper; conditions: 20 µM;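 active = normalised median growth AUC below 0.1 of DMSO control; inactive = AUC 0.1 or higher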
Outline: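 Anaerobic growth was tracked hourly at OD578 for 24 h in 96-well plates of mGAM seeded at OD578 0.01 with each approved-drug library compound at 20 μM and 1% DMSO. Strains had first been passaged twice overnight without oxygen. Three biological replicates were run. The reported median is the area under the curve, calculated by the trapezoidal rule on curves truncated at entry into stationary phase and normalised to vehicle wells on the same plate.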
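Also: active when median AUC fell below 0.1.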

SMILES | growth AUC normalised to DMSO control
CN(CCCN1c2ccccc2CCc2ccccc21)CC(=O)c1ccc(Cl)cc1 [Lofepramine] | 0.957 (inactive)
CCN(CC)C(=O)C1(c2ccccc2)CC1CN (configuration not stated) [Milnacipran hydrochloride] | 1 (inactive)
Nc1ccc(S(=O)(=O)Nc2ccc(Cl)nn2)cc1 [Sulfachloropyridazine] | 0.963 (inactive)
O=C1[C@H]2CCCC[C@H]2C(=O)N1CCCCN1CCN(c2nsc3ccccc23)CC1 [Perospirone hydrochloride] | 0.98 (inactive)
O=c1[nH]c(=O)n([C@H]2C[C@H](O)[C@@H](CO)O2)cc1/C=C/Br [Brivudine] | 1.01 (inactive)
CCC(=O)c1c(O)cc(O)cc1O [Flopropione] | 0.994 (inactive)
O=C1OC(c2ccc(O)cc2)(c2ccc(O)cc2)c2ccccc21 [Phenolphthalein] | 0.524 (inactive)
NC(=O)[C@@H]1CCCN1C(=O)[C@H](Cc1c[nH]cn1)NC(=O)[C@@H]1CCC(=O)N1 [Thyrotropin-Releasing Hormone] | 1.01 (inactive)
CC[C@H](C)[C@H](NC(=O)[C@H](Cc1ccc(O)cc1)NC(=O)[C@@H](NC(=O)[C@H](CCCN=C(N)N)NC(=O)[C@@H](N)CC(=O)O)C(C)C)C(=O)N[C@@H](Cc1cnc[nH]1)C(=O)N1CCC[C@H]1C(=O)N[C@@H](Cc1ccccc1)C(=O)O [Angiotensin II (Human) Trifluoroacetic acid salt] | 1.02 (inactive)
CC(=O)Nc1cccc(O)c1 [Metacetamol] | 0.987 (inactive)
CC(C)c1ccc2oc3nc(N)c(C(=O)O)cc3c(=O)c2c1 [Amlexanox] | 0.971 (inactive)
CCOC(=O)[C@H](CCc1ccccc1)N[C@@H](C)C(=O)N(CC(=O)O)C1Cc2ccccc2C1 [Delapril Hydrochloride] | 0.987 (inactive)
Cc1nc(C)c(Cl)c(O)c1Cl [Clopidol] | 0.983 (inactive)
CC1=C(C)C(=O)C(C(CCCCCC(=O)O)c2ccccc2)=C(C)C1=O (configuration not stated) [Seratrodast] | 0.999 (inactive)
N[C@@H](C(=O)N[C@@H]1C(=O)N2C(C(=O)O)=C(Cl)CC[C@H]12)c1ccccc1 [Loracarbef] | 0.0264 (active)
Nc1nc2[nH]cc(CCc3ccc(C(=O)N[C@@H](CCC(=O)O)C(=O)O)cc3)c2c(=O)[nH]1 [Pemetrexed disodium] | 0.999 (inactive)
NC(N)=Nc1nc(CSCCN/C=N/S(=O)(=O)c2ccc(Br)cc2)cs1 [Ebrotidine] | 0.987 (inactive)
O=P(O)(O)C(O)(Cn1ccnc1)P(=O)(O)O [Zoledronic acid hydrate] | 0.994 (inactive)
CCOC(=O)OC(C)OC1=C(C(=O)Nc2ccccn2)N(C)S(=O)(=O)c2ccccc21 (configuration not stated) [Ampiroxicam] | 0.986 (inactive)
C[N+](C)(C)C[C@H](O)CC(=O)[O-] [Levocarnitine] | 1 (inactive)
C[C@H]1COc2c(N3CCN(C)CC3)c(F)cc3c(=O)c(C(=O)O)cn1c23 [Levofloxacin] | 0.00559 (active)
CCCCCCCCCCCCCCCCCCCCCC(=O)Nc1ccn([C@@H]2O[C@H](CO)[C@@H](O)[C@@H]2O)c(=O)n1 [Enocitabine] | 1 (inactive)
CC(C(=O)O)c1ccc(CC2CCCC2=O)cc1 (configuration not stated) [Loxoprofen] | 1.01 (inactive)
COc1c(-c2ccc3cc(NS(C)(=O)=O)ccc3c2)cc(-n2ccc(=O)[nH]c2=O)cc1C(C)(C)C [Dasabuvir] | 0.94 (inactive)
CCc1ccc(C(=O)C(C)CN2CCCCC2)cc1 (configuration not stated) [Eperisone Hydrochloride] | 0.989 (inactive)
CC(C)(C)c1ccc(C(=O)CCCN2CCC(OC(c3ccccc3)c3ccccc3)CC2)cc1 [Ebastine] | 0.97 (inactive)
O=C1CC[C@@H](C(=O)N2CSC[C@H]2C(=O)O)N1 [Pidotimod] | 0.991 (inactive)
